# Pf growth 48h – inhibits P. falciparum growth in the first generation, 48 h; P. falciparum luciferase growth in erythrocytes, 48 h; Potency, µM (top dose mostly 28.7 µM), usual class: inhibitors; 310,000 compounds, 5.9% hits
#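 Read-out is firefly luciferase luminescence from an integrated reporter in P. falciparum, so falling signal marks reduced parasite growth. Infected erythrocytes were at 2% hematocrit and 0.1% parasitemia (final) in Albumax-supplemented RPMI 1640.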
# Vaccinia Venus – vaccinia inhibition (Venus reporter); 330,000 compounds, 0.46% hits; AID 720580; Vaccinia virus Venus reporter expression, fluorescence; Potency, µM (top dose mostly 36.5 µM), actives largely listed as inhibitors; calls by dose curve; tested in A549 cells; further: nearly all actives have a fitted effect of over 30% in size
# Pf growth 96h – P. falciparum growth inhibition at 96 hour, primary screen for plastid delayed-death inhibitors | P. falciparum luciferase reporter growth, 96 h | Potency, µM (doses to about 28.7 µM), most hits filed as inhibitors | 320,000 compounds, 6.9% hits | AID 504834
#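 Plates of compound plus infected erythrocytes (2% hematocrit, 0.05% parasitemia final) incubate 96 hours, 37 C, 5% CO2. Detection reagent added; reduced luminescence from the parasites' luciferase reporter flags inhibition.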
# HCV inhibitor – HCV inhibition; Huh7.5.1 HCVcc-Cre infection, luciferase reporter, 44 h; Potency, µM (titrated, usually from 41.8 µM), actives largely listed as inhibitors; 340,000 compounds, 3.4% hits
#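 A cell-based infection assay in which seeded cells (1,000 per well) receive test compound after 4 h, are inoculated with HCVcc-Cre at approximately 0.5 moi, and are incubated 44 h before luminescence detection.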
# NS1 function inh – inhibitors of influenza NS1 protein function. 270,000 compounds, 0.4% hits. Potency, µM (titrated, usually from 46.1 µM); calls by dose curve; further: actives are rising curves; nearly all actives have a fitted effect of over 50% in size
#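 A cell-based growth assay was used: compounds that relieve NS1-induced slow growth of budding yeast raise OD600. Assay medium was yeast nitrogen base with ammonium sulphate and -URA supplement, pH 6.0, with 2% galactose.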
# VACV mCherry inh – inhibitors of vaccinia virus infection (mCherry reporter signal). Vaccinia virus mCherry reporter infection, fluorescence. Potency, µM (titrated, usually from 36.5 µM), most hits filed as inhibitors. 310,000 compounds, 0.63% hits. AID 720579; calls by dose curve; tested in A549 cells; further: nearly all actives have a fitted effect of over 35% in size
# Hits are given with their value; - = inactive; ? = inconclusive; . = no result given; [ ] = remark or other dose. The list is not random: actives were taken first. Their share in the collection is about 11%. Unless noted, the call rests on the fitted dose curve; in most records, active means well fitted inhibition curve with a large enough effect; inconclusive means small, poorly fitted or top-dose-only effect, or another doubt; inactive means no such curve, though single readings can be large or run the other way.
SMILES,Pf growth 48h,Vaccinia Venus,Pf growth 96h,HCV inhibitor,NS1 function inh,VACV mCherry inh
CN1C(=O)/C(=C\c2cc(N=Nc3ccccc3)ccc2O)SC1=S,?,-,?,-,-,-
CNc1cccc2c1C(=O)c1ccccc1C2=O,-,-,2.94µM,12.6µM,-,-
COc1ccccc1-n1c(SCC(=O)N2CCc3ccccc32)nc2c(c1=O)SCC2,11.7µM,-,?,?,?,-
CCN1C(=O)C2C(c3cccc(F)c3)NC(CC)(C(=O)OC)C2C1=O (stereo not given),-,.,-,-,-,.
C#Cc1ccc(CN2CCC(Oc3cc(C(=O)NC4CC4)ccc3OC)CC2)cc1,13µM,.,-,-,-,.
CC(C)CCNC(=O)c1ccc(OC2CCN(S(=O)(=O)N(C)C)CC2)cc1,-,-,-,-,-,-
O=C(NCc1ccc(F)cc1)C(c1ccccc1)c1ccccc1,-,.,?,-,-,.
COc1ccc(C(=O)Oc2cc(N)n(S(=O)(=O)c3ccccc3)n2)cc1,-,.,-,-,.,.
COc1ccc(C(C(=O)NCc2ccccc2)N(C(=O)c2snc(C(N)=O)c2N)c2ccccc2OC)cc1OC (stereo not given),10µM,-,-,-,-,-
CCCOc1ccc([C@@H]2C3CN(C(=O)OCC)CC=C3C(C#N)=C(N)C2(C#N)C#N)cc1OC (stereo not given in full),5.9µM,.,.,-,-,.
COC(=O)CN(C(=S)Nc1ccc(F)cc1)C1CC(=O)N(c2ccc(OC)cc2)C1=O (stereo not given),-,-,-,-,-,-
COc1ccccc1CN(Cc1cc2cc(C)ccc2[nH]c1=O)Cc1nnnn1Cc1ccco1,11.7µM,?,3.29µM,12.6µM,-,.
O=C(c1ccc(Cl)nc1)N1CCN(C/C=C/c2ccccc2)CC1,-,-,-,-,.,-
c1ccc(CNc2nc(NCc3ccccc3)c3ccccc3n2)cc1,1.17µM,-[7.34 µM],0.738µM,?,-,-[7.34 µM]
CCN(CC(=O)Nc1ccc(NC(C)=O)cc1)C(=O)Cc1cccc2ccccc12,-,-,-,-,-,-
CCN(CC)CCNC(=O)c1cc2c(s1)-c1ccccc1SC2,-,.,-,11.2µM,-,.
CCCn1c(=N)n(CC(=O)OCC)c2ccccc21,-,-,.,-,-,.
CC1(C)C(=O)Nc2ccccc2N1C(=O)COC(=O)c1cc(Cl)cc(Cl)c1,.,.,.,-,.,.
O=C(c1cc2ccccc2cc1OCC(O)CN1CCCCC1)N1CCCCC1 (stereo not given),.,-,-,-,-,-
O=C(O)c1ccc(Cn2cnc3cccnc32)cc1,-,-,-,-,-,-
CC(C)[C@H](Nc1ccc(S(=O)(=O)N2CCOCC2)cc1[N+](=O)[O-])C(=O)OCC(N)=O,-,-,-,-,-,-
O=C(COC(=O)c1ccc(F)c(S(=O)(=O)N2CCOCC2)c1)c1ccccc1,.,.,.,-,.,.
CCOC(=O)N1CCN(C(=O)c2ccc(CNS(=O)(=O)c3ccc(OC)cc3)cc2)CC1,-,-,-,-,-,-
COc1cc(-n2ccnc2SC)c(Cl)cc1Cl,-,-,-,-,-,-
COCCCNC(=O)c1ccc(N2CCOCC2)c(NS(=O)(=O)c2ccc(OC)cc2)c1,-,-,.,-,-,?
SMILES,Pf growth 48h,Vaccinia Venus,Pf growth 96h,HCV inhibitor,NS1 function inh,VACV mCherry inh
COc1ccccc1N1CCN(C(=O)CSc2nnc3n2C(C)(C)Cc2ccccc2-3)CC1,?,?,-,6.31µM,-,-
CCOc1ccc(-n2nc3c(SCCN4CCCC4)nnc(C)c3c2C)cc1,?,-,-,10µM,-,-
Cc1cccc(N2CCN(C3=NC(=O)/C(=C\c4cn[nH]c4-c4ccccc4)S3)CC2)c1,5.2µM,-,12µM,-,-,-
Cc1ccc(S(=O)(=O)NCc2ccc(C(=O)N3CCN(c4ccccc4)CC3)cc2)cc1,?,-,-,?,-,?
COCCN=C1NN=C(c2cc(C)n(CC3CCCO3)c2C)CS1 (stereo not given),?,-,9.3µM,-,-,-
CCC(C)Sc1ccc([C@H]2N[C@@](CC(C)C)(C(=O)OC)[C@H]3C(=O)N(CC)C(=O)[C@@H]23)cc1 (stereo not given in full),9.3µM,-,?,-,.,-
O=C1c2ccccc2C(Nc2ccc3c(c2)OCCO3)N1c1ccccn1 (stereo not given),9.28µM,.,-,-,-,.
Fc1ccc(C2c3cccn3CCN2C(=S)Nc2cccc(Br)c2)cc1 (stereo not given),12µM,-,?,10µM,.,?
COC(=O)c1cccc(NC(=S)NC(C)C)c1,-,-,-,-,.,-
CC(C)CCN1CCN(Cc2coc3ccccc3c2=O)CC1CCO (stereo not given),-,-,4.1µM,-,-,-
CCOc1ccccc1C(=O)N(Cc1ccc(N(C)C)cc1)CC1CCCO1 (stereo not given),.,-,.,.,.,-
COCCNC(=O)C(=O)NCC(c1cccnc1)N1CCN(c2ccccc2OC)CC1 (stereo not given),.,-,.,.,.,-
COC(=O)c1cc2ccccc2c(-c2c(OC)c(C(=O)OC)cc3ccccc23)c1OC,?,-,11.7µM,10µM,-,?
CCOC(=O)N/N=C\c1ccccc1OC/C=C/c1ccccc1,2.9µM,.,-,?,-,.
CN(c1nc2c(c(=O)n(C)c(=O)n2C)n1CC(=O)c1ccccc1)C1CCCCC1,?,-,10µM,-,-,.
CCc1ccc(N(C(=O)c2ccco2)C(C(=O)NC2CCCC2)c2ccncc2)cc1 (stereo not given),-,-,?,-,-,-
COc1ccc(NC(=O)C2CCN(C(=O)[C@@H]3Cc4ccccc4CN3C(=O)OC(C)(C)C)CC2)cc1,?,.,?,-,-,.
COC(=O)CSc1nc2c(c(-c3ccco3)c1C#N)CCCC2,1.9µM,-,.,?,-,-
CCOC(=O)CSc1nnc(NC(=O)c2cccc([N+](=O)[O-])c2)s1,-,-,12µM,-,-,-
Cc1ccc(-n2nnnc2SCC(=O)Nc2ccccc2-c2ccccc2)cc1C,-,-,4.65µM,?,-,-
CCOC(=O)c1cnc(-n2nc(C)cc2C)nc1Nc1ccc(O)cc1,?,.,2.6µM,?,-,.
COc1cccc(/C=N/NC(=O)CNC(=O)COc2cccc(C)c2)c1O,2.9µM,.,-,?,-,.
CC(=O)NC(c1cc(Cl)c2cccnc2c1O)C(C)C (stereo not given),3.7µM,.,10µM,.,.,.
C[C@@H](Cc1ccccc1)Nc1ncnc2c1ncn2[C@@H]1O[C@H](CO)[C@@H](O)[C@H]1O,.,-,.,.,.,-
C/C(=N\Nc1ccc(C#N)cc1[N+](=O)[O-])c1ccc(O)cc1,?,.,?,-,-,.
SMILES,Pf growth 48h,Vaccinia Venus,Pf growth 96h,HCV inhibitor,NS1 function inh,VACV mCherry inh
Cc1ccc(NC(=O)C2CCN(c3nn4c(=O)cc(C)nc4s3)CC2)cc1,.,-,.,.,.,-
O=C(Nc1ccccc1N1CCOCC1)c1ccc([N+](=O)[O-])cc1,-,.,-,-,-,.
CC(=O)NCC1COc2ccccc2O1 (stereo not given),-,.,-,-,-,.
N#CCC(=O)N/N=C\c1cc(Br)ccc1OC/C=C/c1ccccc1,-,-,2.9µM,?,?,-
Cc1cccc(/C=C(\c2nc3ccccc3[nH]2)S(=O)(=O)c2ccccc2)c1,3.7µM,?,?,11µM,-,?
CCn1cc(CNC(=O)c2ccc3nc(Cc4ccccc4F)oc3c2)cn1,-,-,-,11µM,?,-
CCOc1cc(NC(=S)Nc2ccccc2)c(OCC)cc1NC(=O)c1ccc(OC)cc1,12µM,.,?,?,?,.
